# Assay results as given in PubChem BioAssay (NCATS).
# Records with an inconclusive call do not appear. The source made the active and inactive calls. Calls follow the shape of the dose curve; as a rule, active = well fitted curve in the direction sought with a large enough effect; inconclusive = small, poorly fitted or top-dose-only effect, or another doubt; inactive = no such curve, though single readings can be large; an effect the other way counts as inactive or inconclusive. Non-standard residues stand in square brackets, D forms with d. Residues, ends and D or L forms follow the SMILES beside them. *: point of attachment. Nva = CCC[C@H](N)C(=O)O; Cbz = O=C(OCc1ccccc1)*
# How the values were obtained:
# [1] = Quantitative High-Throughput drug screen in 47 multiple myeloma cell lines against the NCATS MIPE library collection: ARD_JJKsccE7 cell viability assay (AID 1918929)
# In short: (§1)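 Approved and investigational drugs from MIPE 4.0 were added by pin tool to 500 cells per well. After 48 hours at 37C, ATP-based CellTiter-Glo luminescence indicated remaining viability.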
# [2] = Quantitative High-Throughput drug screen in 47 multiple myeloma cell lines against the NCATS MIPE library collection: Karpas620_DSMZ cell viability assay (AID 1918959); also: nearly all actives have a fitted effect of over 30% in size
# In short: (§2)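 Relative luminescence from CellTiter-Glo served as the viability signal, referenced to DMSO-treated (100%) and cell-free medium (0%) controls. Treatment lasted 48 hours at 37C with 500 cells per well.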
# [3] = Quantitative High-Throughput drug screen in 47 multiple myeloma cell lines against the NCATS MIPE library collection: KMM1_JCRB cell viability assay (AID 1918960); also: nearly all actives have a fitted effect of over 30% in size
# In short: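 Each line was plated at 500 cells/well and treated 48 h with library drugs. Viability came from CellTiter-Glo luminescence relative to DMSO and cell-free medium controls.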
# [4] = Quantitative High-Throughput drug screen in 47 multiple myeloma cell lines against the NCATS MIPE library collection: Karpas417_ECACC cell viability assay (AID 1918961); conditions: Karpas417 myeloma viability, CellTiter-Glo ATP luminescence, 48 h; viability (% of DMSO): at 45.8 µM (top of the series)
# In short: as §2
# [5] = Quantitative High-Throughput drug screen in 47 multiple myeloma cell lines against the NCATS MIPE library collection: KHM11_PLB cell viability assay (AID 1918962); also: nearly all actives have a fitted effect of over 35% in size
# In short: as §2
# [6] = Quantitative High-Throughput drug screen in 47 multiple myeloma cell lines against the NCATS MIPE library collection: Karpas25_ECACC cell viability assay (AID 1918968; also: nearly all actives have a fitted effect of over 35% in size)
# In short: as §1
# [7] = Quantitative High-Throughput drug screen in 47 multiple myeloma cell lines against the NCATS MIPE library collection: KMS27_JCRB cell viability assay (AID 1918970); conditions: KMS27 myeloma cells, CellTiter-Glo ATP viability, 48 h; viability (% of DMSO): at 45.8 µM (top of the series); also: nearly all actives have a fitted effect of over 30% in size
# In short: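 Each line is seeded at 500 cells per well and treated with library compounds for 48 hours under 37 °C, 5% CO2. CellTiter-Glo is then added for 5 min at room temperature before median relative luminescence is recorded.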
# [8] = Quantitative High-Throughput drug screen in 47 multiple myeloma cell lines against the NCATS MIPE library collection: KMS12PE_JCRB cell viability assay (AID 1918972); also: nearly all actives have a fitted effect of over 30% in size
# In short: as §2
# [9] = Quantitative High-Throughput drug screen in 47 multiple myeloma cell lines against the NCATS MIPE library collection: KMS21BM_JCRB cell viability assay (AID 1918974); conditions: ATP luminescence, 48 h; viability: at 45.8 µM (top of the series)
# In short: as §1
# [10] = Quantitative High-Throughput drug screen in 47 multiple myeloma cell lines against the NCATS MIPE library collection: KMS26_JCRB cell viability assay (AID 1918975); also: nearly all actives have a fitted effect of over 45% in size
# In short: (§3)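 qHTS of the MIPE 4.0 collection: 500 myeloma cells/well, 48 h drug exposure at 37C in 5% CO2, then CellTiter-Glo for 5 min at room temperature before luminescence reading.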
# [11] = Quantitative High-Throughput drug screen in 47 multiple myeloma cell lines against the NCATS MIPE library collection: MOLP8_DSMZ cell viability assay (AID 1918977); also: nearly all actives have a fitted effect of over 45% in size
# In short: (§4)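 Readout: median RLU from CellTiter-Glo after 5 min at room temperature. Preceding step was 48 h drug treatment of 500 cells/well at 37 °C, 5% CO2, with DMSO-only and media-only control wells.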
# [12] = Quantitative High-Throughput drug screen in 47 multiple myeloma cell lines against the NCATS MIPE library collection: NCIH929_DSMZ cell viability assay (AID 1918978); also: nearly all actives have a fitted effect of over 35% in size
# In short: as §4
# [13] = Quantitative High-Throughput drug screen in 47 multiple myeloma cell lines against the NCATS MIPE library collection: JIM3_ECACC cell viability assay (AID 1918963; also: nearly all actives have a fitted effect of over 35% in size)
# In short: as §2
# [14] = Quantitative High-Throughput drug screen in 47 multiple myeloma cell lines against the NCATS MIPE library collection: JIM1_ECACC cell viability assay (AID 1918964)
# In short: as §1
# [15] = Quantitative High-Throughput drug screen in 47 multiple myeloma cell lines against the NCATS MIPE library collection: INA6_PLB cell viability assay (AID 1918965; also: nearly all actives have a fitted effect of over 55% in size)
# In short: as §2
# [16] = Quantitative High-Throughput drug screen in 47 multiple myeloma cell lines against the NCATS MIPE library collection: JJN3_DSMZ cell viability assay (AID 1918966; also: nearly all actives have a fitted effect of over 50% in size)
# In short: as §1
# [17] = Quantitative High-Throughput drug screen in 47 multiple myeloma cell lines against the NCATS MIPE library collection: H1112_PLB cell viability assay (AID 1918967; also: nearly all actives have a fitted effect of over 30% in size)
# In short: as §1
# [18] = Quantitative High-Throughput drug screen in 47 multiple myeloma cell lines against the NCATS MIPE library collection: KMS12BM_JCRB cell viability assay (AID 1918971); also: nearly all actives have a fitted effect of over 35% in size
# In short: as §3
# [19] = Quantitative High-Throughput drug screen in 47 multiple myeloma cell lines against the NCATS MIPE library collection: KMS20_JCRB cell viability assay (AID 1918973); also: nearly all actives have a fitted effect of over 45% in size
# In short: as §1
# [20] = Quantitative High-Throughput drug screen in 47 multiple myeloma cell lines against the NCATS MIPE library collection: MMM1_PLB cell viability assay (AID 1918976); also: nearly all actives have a fitted effect of over 35% in size
# In short: as §4
# Potency is read from the fitted curve at half-maximal effect.
Structure (SMILES),Potency [1],Potency [2],Potency [3],Potency [4],Potency [5],Potency [6],Potency [7],Potency [8],Potency [9],Potency [10],Potency [11],Potency [12],Potency [13],Potency [14],Potency [15],Potency [16],Potency [17],Potency [18],Potency [19],Potency [20]
Cn1cc(C=CC(=O)c2cccc(F)c2)cc1C=CC(=O)NO,16.6 µM (active),13.2 µM (active),16.6 µM (active),13.2 µM (active),inactive,8.33 µM (active),14.8 µM (active),14.8 µM (active),4.69 µM (active),16.6 µM (active),16.6 µM (active),20.9 µM (active),,,,,,,,
COc1ccc(S(=O)(=O)Nc2cc(-c3c(O)ccc4ccccc34)c(O)c3ccccc23)cc1,5.26 µM (active),1.66 µM (active),8.33 µM (active),1.66 µM (active),14.8 µM (active),5.26 µM (active),14.8 µM (active),13.2 µM (active),18.7 µM (active),14.8 µM (active),,3.32 µM (active),9.35 µM (active),3.32 µM (active),2.96 µM (active),8.33 µM (active),9.35 µM (active),26.4 µM (active),9.35 µM (active),16.6 µM (active)
CCN(CC)Cc1ccc2cc(COC(=O)Nc3ccc(C(=O)NO)cc3)ccc2c1,0.662 µM (active),0.833 µM (active),0.469 µM (active),0.526 µM (active),1.32 µM (active),0.372 µM (active),0.235 µM (active),0.469 µM (active),0.0418 µM (active),0.743 µM (active),0.372 µM (active),0.59 µM (active),1.48 µM (active),0.469 µM (active),0.0743 µM (active),0.833 µM (active),1.18 µM (active),0.469 µM (active),,
Nc1ccc(C(=O)Nc2cccc(-c3nc(N4CCOCC4)c4oc5ncccc5c4n3)c2)cn1,1.66 µM (active),6.62 µM (active),0.418 µM (active),0.526 µM (active),,2.35 µM (active),6.62 µM (active),2.64 µM (active),10.5 µM (active),2.35 µM (active),20.9 µM (active),2.64 µM (active),4.18 µM (active),5.26 µM (active),3.32 µM (active),5.26 µM (active),4.18 µM (active),23.5 µM (active),1.48 µM (active),16.6 µM (active)
COc1cc(O)c2c(c1)C1OC1C[C@H](O)[C@H](O)C(=O)C=CC[C@H](C)OC2=O (stereo partly specified),5.9 µM (active),2.64 µM (active),4.18 µM (active),0.469 µM (active),0.296 µM (active),3.32 µM (active),7.43 µM (active),11.8 µM (active),,1.87 µM (active),0.418 µM (active),1.48 µM (active),,2.96 µM (active),2.96 µM (active),5.26 µM (active),5.26 µM (active),1.48 µM (active),1.18 µM (active),18.7 µM (active)
CCC[C@@H](C=O)NC(=O)[C@H](CC(C)C)NC(=O)[C@H](CC(C)C)NC(=O)OCc1ccccc1 (Cbz-Leu-Leu-[Nva]-aldehyde),0.332 µM (active),0.332 µM (active),0.235 µM (active),0.296 µM (active),0.469 µM (active),0.296 µM (active),,0.296 µM (active),,1.32 µM (active),,0.296 µM (active),0.935 µM (active),0.372 µM (active),0.235 µM (active),1.18 µM (active),0.418 µM (active),1.05 µM (active),0.187 µM (active),3.72 µM (active)
COc1cc(C=CC(=O)CC(=O)C=Cc2ccc(O)c(OC)c2)ccc1O,6.05 µM (active),3.4 µM (active),4.81 µM (active),4.81 µM (active),6.05 µM (active),0.96 µM (active),3.03 µM (active),7.62 µM (active),,48.1 µM (active),9.59 µM (active),3.4 µM (active),4.81 µM (active),3.4 µM (active),1.52 µM (active),13.6 µM (active),6.79 µM (active),19.1 µM (active),6.05 µM (active),38.2 µM (active)
CNC(=O)c1ccc(Nc2cc(Nc3ccccc3S(=O)(=O)C(C)C)c3cc[nH]c3n2)nc1,1.87 µM (active),1.32 µM (active),1.48 µM (active),0.118 µM (active),0.833 µM (active),0.59 µM (active),,1.18 µM (active),0.418 µM (active),18.7 µM (active),10.5 µM (active),0.935 µM (active),1.18 µM (active),3.32 µM (active),0.469 µM (active),16.6 µM (active),4.18 µM (active),16.6 µM (active),0.935 µM (active),11.8 µM (active)
